# Source: PubChem BioAssay (National Center for Advancing Translational Sciences (NCATS))
# HP1b chromo inh: inhibitors of HP1-beta chromodomain binding to methylated histone tails. P83916. AlphaScreen HP1-beta / biotin-H3K9me3 peptide binding. Potency, µM (doses to about 114 µM), for the others: at the highest dose activity change, negative = inhibition, most hits filed as inhibitors. 390,000 tested, 0.56% active. AID 540317; note: potency is the fitted concentration of half-maximal effect; nearly all actives have a fitted effect of over 70% in size
# Target sequence (P83916 whole entry, looked up): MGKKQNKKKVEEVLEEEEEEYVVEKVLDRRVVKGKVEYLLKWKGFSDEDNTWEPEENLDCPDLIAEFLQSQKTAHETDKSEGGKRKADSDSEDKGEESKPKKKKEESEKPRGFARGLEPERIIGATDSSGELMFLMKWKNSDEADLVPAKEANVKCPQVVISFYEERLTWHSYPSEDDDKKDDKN
#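 Compound inhibition of the preformed complex between 50 nM HP1-beta and 50 nM biotinylated H3K9me3 peptide was read by AlphaScreen. Buffer was PBS pH 7.4 with 0.01% Tween-20. Incubations ran 30 min at room temperature, with 10 ug/mL donor/acceptor beads.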
# JMJD2A Tudor inh: inhibitors of human JMJD2A Tudor domain; O75164; 390,000 tested, 4.4% active; Potency, µM (top dose mostly 114 µM), without a hit: at the highest dose activity change, negative = inhibition, hits mostly inhibitors; AlphaScreen JMJD2A-Tudor / H3K4me3 peptide binding; note: potency is the fitted concentration of half-maximal effect; % is set by controls: 0 for no effect and ±100 for the full control effect; nearly all actives have a fitted effect of over 50% in size
# JMJD2E inh: JMJD2E (human) inhibition. JMJD2E catalytic domain, FDH-coupled NADH fluorescence (FDH is formaldehyde dehydrogenase). Potency, µM (series often up to 57.1 µM), inactives show at the top dose activity change, negative = inhibition, actives largely listed as inhibitors. 230,000 tested, 1.6% active; active = well fitted inhibition curve with a large enough effect, not every such curve was filed as active; inconclusive = small, poorly fitted or top-dose-only effect, or another doubt; inactive = no such curve, though single readings can be large or run the other way;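 note: potency is the fitted concentration of half-maximal effect; 0% = wells with enzyme and -100% = buffer wells without enzyme; nearly all actives have a fitted effect of over 50% in size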
# Target sequence (B2RXH2 1-337 limits assumed): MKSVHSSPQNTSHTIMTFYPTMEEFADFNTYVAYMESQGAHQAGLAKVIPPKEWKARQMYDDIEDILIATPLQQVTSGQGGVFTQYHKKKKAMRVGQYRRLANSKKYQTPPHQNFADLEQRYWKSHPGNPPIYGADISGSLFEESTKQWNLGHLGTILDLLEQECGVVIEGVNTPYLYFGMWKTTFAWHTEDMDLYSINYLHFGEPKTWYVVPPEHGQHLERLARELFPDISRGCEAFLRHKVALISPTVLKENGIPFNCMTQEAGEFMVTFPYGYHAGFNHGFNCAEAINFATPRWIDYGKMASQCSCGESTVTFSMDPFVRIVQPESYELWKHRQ
# L3MBTL1 inh: blocks human L3MBTL1; 230,000 tested, 0.66% active; AID 485360; AlphaScreen L3MBTL1–H3K9me1 peptide binding; Q9Y468; Potency, µM (series often up to 57.1 µM), for inactives: top-dose activity, negative = inhibition, actives largely listed as inhibitors; note: potency is the fitted concentration of half-maximal effect; % is set by controls: 0 for no effect and ±100 for the full control effect; nearly all actives have a fitted effect of over 60% in size
#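 Read-out is AlphaScreen signal from streptavidin donor and nickel chelate acceptor beads (10 ug/mL final each) bridging L3MBTL1 (50 nM) and biotinylated K9-monomethylated H3(1-15) peptide (75 nM), after 30 min compound exposure at room temperature.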
# BAZ2B block: inhibitors of human BAZ2B bromodomain | Q9UIF8 | AlphaScreen BAZ2B-H3K14Ac peptide displacement | Potency, µM (doses to about 114 µM), without a hit: at the highest dose activity change, negative = inhibition, usual class: inhibitors | 360,000 tested, 4.4% active; note: potency is the fitted concentration of half-maximal effect; % is set by controls: 0 for no effect and ±100 for the full control effect; nearly all actives have a fitted effect of over 60% in size
#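 AlphaScreen luminescence quantifies BAZ2B engagement of H3K14Ac peptide; the protein and biotinylated peptide are both at 50 nM final, buffer PBS pH 7.4 with 0.01% Tween-20, all steps at room temperature.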
# PI5P4K alpha inh: inhibitors of human PI5P4K alpha; max response, %; 330,000 tested, 1.2% active; P48426; PI5P4Kalpha enzyme, ADP-Glo luminescence, 60 min; active compounds read low; AID 652105; active = max response of -50% or lower; inconclusive = between -30% and -50%; inactive = -30% or higher; note: value at the top dose of about 77 µM; % is set by controls: 0 for no effect and ±100 for the full control effect
#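 PI5P4Kalpha ADP-Glo assay; 5 microM ATP final; 60 min RT reaction; HEPES pH 7.4/EGTA/CHAPS, 5% DMSO; controls lacking substrate or enzyme; luminescent end-point.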
# * marks the source's active call; other numbers are inactive results; ? = inconclusive; nt = not tested or not shown; [ ] = dose if it differs, or a comment. Rows were chosen to be rich in hits. Some 5.7% of all compounds tested hit in one or more screens of this group. Unless noted, calls come from the whole dose curve; as a rule, active = well fitted inhibition curve with a large enough effect; inconclusive = small, poorly fitted or top-dose-only effect; inactive = no such curve, though single readings can be large or run the other way.
SMILES,HP1b chromo inh,JMJD2A Tudor inh,JMJD2E inh,L3MBTL1 inh,BAZ2B block,PI5P4K alpha inh
CCN1CCN(Cc2ccccc2C)CC1,20%,-19%,2%,nt,6%,16
O=C1c2ccccc2-c2cc3ccccc3cc21,113%,8%,nt,nt,nt,20
Cn1cccc1CN1CCN(C(=O)COc2ccccc2)CC1,?,7.1µM*,-13%,-3%,45µM*,-10
CCOC(=O)c1ccc(N2C(=O)c3n[nH]c(-c4cccs4)c3C2c2ccc(OC)cc2OC)cc1 (stereo unspecified),2%,?,nt,nt,nt,nt
CCOc1ccc(NC(=O)CN(c2ccc(Cl)cc2C)S(=O)(=O)c2ccccc2)cc1,20%,-12%,nt,nt,?,nt
COc1ccc(C[C@@H]2NC[C@H](O)[C@@H]2OC(C)=O)cc1,nt,nt,-1%[25.5 µM],nt,nt,nt
O=C1NC(=O)C(=Cc2csc3ccccc23)C(=O)N1,8%,-11%,?,3%,?,-73*
Cc1cc(/C=C2/C(=O)NC(=O)N(Cc3ccco3)C2=O)c(C)n1-c1ccccc1O,-8%,?,32µM*,-15%,35µM*,?
CCCCN(CC)c1c([N+](=O)[O-])cc(C(F)(F)F)cc1[N+](=O)[O-],nt,nt,1%,nt,nt,nt
CN(C)[C@@H]1C(=O)C(C(N)=O)=C(O)[C@]2(O)C(=O)C3=C(O)c4c(O)cccc4[C@@](C)(O)[C@H]3[C@H](O)[C@@H]12,nt,nt,11µM*,nt,nt,nt
Cc1cc(OCC(=O)OC(C)(C)C)c2c3c(c(=O)oc2c1)CCC3,81%,-16%,4.5µM*,3%,14%,-1
CCOc1ccccc1N=C1SCCCN1C,31%,79µM*,-12%,-3%,3%,nt
[O]=[Sb]([OH])([OH])[c]1ccccc1,4%,-30%,nt,nt,nt,nt
COc1ccc(OC)c(N2C(=O)NC(=O)/C(=C\c3ccc([N+](=O)[O-])s3)C2=O)c1,25µM*,28µM*,22µM*,10µM*,28µM*,-61*
Cc1ccccc1N1CCN(Cc2ccc3c(c2)OCO3)CC1,4%,5.6µM*,nt,4%,?,1
CCSc1nc2n(n1)C(c1ccc(Cl)cc1Cl)C(C(=O)Nc1ccccc1C)=C(C)N2 (stereo unspecified),44%,-17%,nt,nt,-1%,nt
O=C(NCc1c(-n2cccc2)sc2c1CCCC2)Nc1cccc(C(F)(F)F)c1,51%,-8%,nt,nt,-18%,nt
COP(=S)(OC)Oc1ccc([N+](=O)[O-])cc1,nt,nt,-7%,nt,nt,nt
O=C(O)CCC1NCC2CC1CN1CCCCC21 (stereo unspecified),nt,nt,2%,nt,nt,nt
CCCC(=O)c1c(O)[nH]c(=O)[nH]c1=O,19%,18µM*,-15%,nt,?,nt
C/C(CC(c1ccccc1)c1c(O)c2ccccc2oc1=O)=N\NC(N)=S (stereo unspecified),-20%,1.3µM*,6%,4%,2%,-9
O=C(NC1(C(F)(F)F)Oc2ccccc2O1)N1CCC2(CC1)OCCO2,?,45µM*,14µM*,?,-5%,nt
CN1C(=O)C(=Cc2ccccc2Oc2ccc(Cl)c(F)c2)C(=O)N(C)C1=O,132%,10%,-1%,11%,19%,-52*
Cc1cc(C)c(N=Cc2c(O)[nH]c(=O)[nH]c2=O)c(C)c1,51%,-5%,nt,-3%,5%,-3
S=c1[nH]nc(C2CC2)n1Cc1ccccc1,-16%,16µM*,-4%,-19%,nt,7
SMILES,HP1b chromo inh,JMJD2A Tudor inh,JMJD2E inh,L3MBTL1 inh,BAZ2B block,PI5P4K alpha inh
CN1CCN(c2ccccc2NC(=O)c2ccc(-c3ccc(Cl)c(Cl)c3)o2)CC1,-2%,50µM*,nt,nt,-7%,-3
Fc1ccccc1CNC1CN2CCC1CC2 (stereo unspecified),-3%,40µM*,0%,6%,-14%,0
CCC(C)C1NC(=O)C(C(C)=O)=C1O (stereo unspecified),44%,-23%,?,nt,50µM*,-9
CN1C(=O)CCS(=O)(=O)[C@H]1c1ccc(Cl)cc1,nt,nt,-1%,nt,nt,nt
COC1=CC(=O)O[C@@H](/C=C\c2ccccc2)C1,nt,nt,2%[25.5 µM],nt,nt,nt
CCOC(=O)c1sc(/N=C/c2c(O)n(-c3cccc(C)c3)c(=O)[nH]c2=O)c(C#N)c1C,?,50µM*,-10%,4%,1%,-21
Cc1cc(/C=C2\C(=O)NC(=O)N(c3ccccc3F)C2=O)c(C)n1-c1cc(C(=O)O)cc(C(=O)O)c1,13µM*,11µM*,nt,nt,28µM*,-78*
O=c1[nH]c(=O)n(CCC2=CCCCC2)c(O)c1/C=N/Nc1ccccc1,51%,-31%,-8%,-1%,-24%,-2
CN(CCOc1ccc(C=C2C(=O)NC(=O)NC2=O)cc1)c1ccccn1,20%,?,?,7%,-23%,?
O=C(O)CC(O)(CC(=O)O)C(=O)O,6%,79µM*,1%,nt,nt,0
CCOC(=O)c1cccc(NC(=O)c2c(O)[nH]c(=O)[nH]c2=O)c1,?,?,nt,nt,nt,3
CN(C[C@H](Cc1ccccc1)N(C[C@H](Cc1ccccc1)N(CCC(C)(C)C)N=O)N=O)N=O,37%,?,2%,-6%,?,4
O=c1[nH]c(=S)[nH]c(O)c1N=Nc1cc(S(=O)(=O)Nc2ccc(Cl)cc2)ccc1Cl,40µM*,35µM*,nt,4%,35µM*,-59*
Cc1ccc(CN2CC3CC(C2)c2cccc(=O)n2C3)cc1 (stereo unspecified),16%,-26%,-4%,nt,-8%,nt
Fc1ccc(C(OCCN2CCN(CCCc3ccccc3)CC2)c2ccc(F)cc2)cc1,-21%,50µM*,-1%,nt,nt,nt
CCCOc1ccc(C(C)=O)cc1Cc1c(O)[nH]c(=S)[nH]c1=O,1%,-22%,nt,54%,13%,-12
O=C1Nc2ccccc2/C1=C/c1cnc[nH]1,17%,-18%,2%,-3%,?,nt
CC1CCC(NCCc2ccc3c(c2)OCO3)CC1 (stereo unspecified),?,3.2µM*,?,-1%,?,nt
COC(=O)N1CCN(C(=O)Cc2ccc(Cl)c(Cl)c2)[C@H](CN2CCCC2)C1,nt,nt,-11%,nt,nt,nt
O=C(O)CF,nt,nt,11%,nt,nt,nt
C=CCc1cc(C=C2C(=O)N(C)C(=O)N(C)C2=O)cc(OCC)c1OCc1ccccc1,290%,?,-20%,32%,3%,-55*
O=C(O)/C=C\C(=O)Nc1ccc(Oc2ccc(Br)cc2)cc1,35%,-14%,4%,-4%,50µM*,-21
O=C1NC(=S)NC(=O)C1=Cc1ccc(Br)s1,?,28µM*,nt,-6%,56µM*,-85*
